# Inconclusive results are not listed. A call without a number means that no potency is given here. Active and inactive are the calls of the source. The call rests on the fitted dose curve; in most records, active means well fitted activation curve with a large enough effect in the signal ratio in the repeat runs (not every such curve was filed as active); inconclusive means weak or mixed curves; inactive means flat fitted curve, though single readings scatter; the % refers to the signal ratio.
# Assay: qHTS assay to identify small molecule agonists of H2AX (AID 1224845)
# Details: CHO-K1 phospho-H2AX Ser139 HTRF, 3 h; series mostly up to 154 µM; activation (H2AX phosphorylation): at the top concentration
# How it was run: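 Wild-type CHO-K1 cells, plated overnight, exposed 3hr at 37C to 15 concentrations (0.76% DMSO final). Lysed, then HTRF anti-pH2AX (S139) cryptate and anti-H2AX-d2 antibodies, 24 hr room temperature; 665/620 nm emission read.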
SMILES,outcome,activation (H2AX phosphorylation)
COC(C)COC(C)COC(C)CO (centres undefined),inactive,
C[C@]12CCC(=O)C=C1CC[C@@H]1[C@@H]2C(=O)C[C@@]2(C)[C@H]1CC[C@]2(O)C(=O)CO,inactive,
Cc1cccc([N+](=O)[O-])c1C,,1.57% (inactive)
CCC(C)c1ccccc1O (centres undefined),inactive,
O=C(c1ccccc1)c1ccccc1O,inactive,
CC1=CC2C3CC(C=C3C)C2C1 (centres undefined),inactive,
Nc1ncn([C@@H]2O[C@H](CO)[C@@H](O)[C@H]2O)c(=O)n1,inactive,
OC(CCl)CCl,inactive,
CCC(C)CO (centres undefined),inactive,
Cc1ccc2c(n1)Oc1ccc(C(C)C(=O)OCC(=O)N(C)C)cc1C2 (centres undefined),inactive,
O=C(/C=C/c1ccccc1)OCc1ccccc1,inactive,
C#C[C@]1(O)CC[C@H]2[C@@H]3CCc4cc(OC)ccc4[C@H]3CC[C@@]21C,,-1.89% (inactive)
Cc1cccc(N(C)C(=S)Oc2ccc3ccccc3c2)c1,inactive,
CC(C(=O)O)c1cccc(C(=O)c2ccccc2)c1 (centres undefined),inactive,
Cc1c(OCC(F)(F)F)ccnc1CS(=O)c1nc2ccccc2[nH]1 (centres undefined),inactive,
Clc1nc(Cl)c(Cl)c(Cl)c1Cl,,0.449% (inactive)
Cn1cnc([N+](=O)[O-])c1Sc1ncnc2nc[nH]c12,,-0.0728% [at 70.9 µM] (inactive)
O=C(Nc1ccc(Cl)cc1)Nc1ccc(Cl)c(Cl)c1,inactive,

SMILES,outcome,activation (H2AX phosphorylation)
O=CCc1ccccc1,inactive,
OC1CCCCCCCCCCC1,inactive,
OC[C@H]1O[C@@H]2O[C@H]3[C@H](O)[C@@H](O)[C@@H](O[C@H]4[C@H](O)[C@@H](O)[C@@H](O[C@H]5[C@H](O)[C@@H](O)[C@@H](O[C@H]6[C@H](O)[C@@H](O)[C@@H](O[C@H]7[C@H](O)[C@@H](O)[C@@H](O[C@H]8[C@H](O)[C@@H](O)[C@@H](O[C@H]1[C@H](O)[C@H]2O)O[C@@H]8CO)O[C@@H]7CO)O[C@@H]6CO)O[C@@H]5CO)O[C@@H]4CO)O[C@@H]3CO,inactive,
CC(C)Oc1ccc2c(=O)c(-c3ccccc3)coc2c1,inactive,
Cc1ccc(C)c(O)c1C,inactive,
Cc1[nH]c(=O)c(C#N)cc1-c1ccncc1,inactive,
CCCCC/C=C/C=C/C=O,,-0.39% (inactive)
c1ccncc1,inactive,
Cc1cccc(C(=O)O)c1,inactive,
CCCCC(CC)COCC1CO1 (centres undefined),inactive,
O=C(COc1ccc(Cl)cc1)N1CCN(Cc2ccc3c(c2)OCO3)CC1,inactive,
CC(C)OB(OC(C)C)OC(C)C,inactive,
CC(CCC(=O)O)(c1ccc(O)cc1)c1ccc(O)cc1,inactive,
CC(=O)C1(C)CC2=C(CCCC2(C)C)CC1C (centres undefined),inactive,
CCOC(=O)C(C#N)=C(c1ccccc1)c1ccccc1,inactive,
CC(C)(C)NC(=O)[C@H]1CC[C@H]2[C@@H]3CC[C@H]4NC(=O)C=C[C@]4(C)[C@H]3CC[C@]12C,inactive,
C[C@]12CC[C@H]3[C@@H](CCC4=CC(=O)CC[C@@]43C)[C@@H]1CC[C@@H]2C(=O)CO,inactive,
C=C(C)C(=O)OCCOC(=O)C(=C)C,inactive,

# Assay: qHTS assay to identify small molecule agonists of the hypoxia (HIF-1) signaling pathway (AID 1224846)
# Details: HRE-bla ME-180 cells, beta-lactamase ratio, 17 h; series mostly up to 76.8 µM; activation: at the top concentration
# How it was run: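 Reporter induction in HRE-bla ME-180 cells is taken as agonism: cells sit 5 hrs after plating, receive compounds or DMSO only, incubate 17 hrs at 37C under 5% CO2, and are loaded with CCF4-AM for beta-lactamase FRET measurement.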
SMILES,Potency,activation
COC(C)COC(C)COC(C)CO (centres undefined),inactive,
Cc1cccc([N+](=O)[O-])c1C,inactive,
CCC(C)c1ccccc1O (centres undefined),inactive,
O=C(c1ccccc1)c1ccccc1O,inactive,
Brc1cc(Oc2cc(Br)c(Br)c(Br)c2Br)c(Br)c(Br)c1Br,inactive,
CC1=CC2C3CC(C=C3C)C2C1 (centres undefined),inactive,
OC(CCl)CCl,inactive,
CCC(C)CO (centres undefined),inactive,
Cc1ccc2c(n1)Oc1ccc(C(C)C(=O)OCC(=O)N(C)C)cc1C2 (centres undefined),inactive,
O=C(/C=C/c1ccccc1)OCc1ccccc1,inactive,
C#C[C@]1(O)CC[C@H]2[C@@H]3CCc4cc(OC)ccc4[C@H]3CC[C@@]21C,inactive,
Clc1nc(Cl)c(Cl)c(Cl)c1Cl,inactive,
O=C(Nc1ccc(Cl)cc1)Nc1ccc(Cl)c(Cl)c1,,4.2% (inactive)
O=CCc1ccccc1,inactive,
OC1CCCCCCCCCCC1,inactive,
OC[C@H]1O[C@@H]2O[C@H]3[C@H](O)[C@@H](O)[C@@H](O[C@H]4[C@H](O)[C@@H](O)[C@@H](O[C@H]5[C@H](O)[C@@H](O)[C@@H](O[C@H]6[C@H](O)[C@@H](O)[C@@H](O[C@H]7[C@H](O)[C@@H](O)[C@@H](O[C@H]8[C@H](O)[C@@H](O)[C@@H](O[C@H]1[C@H](O)[C@H]2O)O[C@@H]8CO)O[C@@H]7CO)O[C@@H]6CO)O[C@@H]5CO)O[C@@H]4CO)O[C@@H]3CO,inactive,
CC(C)Oc1ccc2c(=O)c(-c3ccccc3)coc2c1,inactive,
Cc1ccc(C)c(O)c1C,inactive,
CCCCC/C=C/C=C/C=O,,0.399% (inactive)
c1ccncc1,inactive,
Cc1cccc(C(=O)O)c1,inactive,
CCCCC(CC)COCC1CO1 (centres undefined),inactive,
O=C(COc1ccc(Cl)cc1)N1CCN(Cc2ccc3c(c2)OCO3)CC1,,3.75% (inactive)
O=[N+]([O-])c1ccc2c(c1)Cc1ccccc1-2,inactive,
CC(C)OB(OC(C)C)OC(C)C,inactive,
CC(=O)C1(C)CC2=C(CCCC2(C)C)CC1C (centres undefined),inactive,
CCOC(=O)C(C#N)=C(c1ccccc1)c1ccccc1,inactive,
C=C(C)C(=O)OCCOC(=O)C(=C)C,inactive,
